Measured values reported in publication PMC4552634, “A New Set of Chemical Starting Points with Plasmodium falciparum Transmission-Blocking Potential for Antimalarial Drug Discovery” (PLoS ONE, 2015).
The campaign covered roughly 13,000 compounds. About 3,200 (25%) showed an effect of 50% or more. The list shows a part of the results.

These compounds were tested on P. falciparum stage V gametocytes. Details: 48 h, 5 µM; inhibitor.
Set-up: BacTiter-Glo ATP luminescence viability of purified stage V gametocytes in 384-well plates, per cent inhibition versus DMSO

Row | Structure (SMILES) | % Inhibition
1 | FC(F)(F)c1ccc2[nH]c(-c3ccc(-c4ccc(CNCc5cnn(-c6ccccc6)n5)cc4)s3)nc2c1.O=C(O)C(F)(F)F [TCMDC-132975] | -22.66%
2 | O=C(Cc1cc(=O)oc2cc(O)ccc12)NC1CCC(CN2CCC(c3c[nH]c4ccccc34)CC2)CC1 (centres unmarked) [TCMDC-139882] | -52.99%
3 | O=C(Nc1ccc(-c2ccccc2)c(OCCN2CCNCC2)c1)c1ccc(-c2ccc(Cl)cc2)cc1 [TCMDC-138818] | 100.4%
4 | COc1ccc(CC(=O)NC(CCN2CCC3(CC2)CN(S(C)(=O)=O)c2ccccc23)c2ccc(Cl)c(Cl)c2)cc1OC (stereo not drawn) [TCMDC-141764] | 25.44%
5 | CCN(CC)CCN(Cc1ccc(-c2ccc(C(F)(F)F)cc2)cc1)C(=O)Cn1c(CCC2CCCCC2)nc(=O)c2ccccc21 [TCMDC-141056] | 47.99%
6 | O=C(NC(c1ccccc1)c1ccc2cccnc2c1O)c1ccccc1 (stereo not drawn) [TCMDC-123701] | 103.7%
7 | CCCc1cc(OC)c(C[C@@H]2c3cc(O)c(Cl)cc3CCN2C)cc1OC [TCMDC-138128] | -6.481%
8 | CN1CCN(Cc2ccc(-c3ccc4c(Nc5ccc(Oc6ccccn6)cc5)ccnc4c3)o2)CC1 [TCMDC-138420] | 73.84%
9 | CC1CN(c2ccc(NC(=O)c3ccsc3)cc2C(=O)N2CCN(Cc3ccc(C(C)(C)C)cc3)CC2)CC(C)O1 (centres unmarked) [TCMDC-139281] | 17.04%
10 | CCN(CCCN1CCCCC1)c1cc(C)nc(Nc2ccc(C)c(Cl)c2)n1 [TCMDC-132438] | -8.632%
11 | CCCC[C@H](NC(=O)OC(C)(C)C)C(=O)Nc1ccc(Cc2ccc(NC(=O)[C@H](CCCC)NC(=O)OC(C)(C)C)cc2)cc1 [TCMDC-131870] | -71.66%
12 | CCOC(=O)c1[nH]c(-c2cccc(F)c2)nc1N [TCMDC-131794] | -46.62%
13 | CCOC(=O)COc1cccc(CNc2ccc3nc(N)nc(N)c3c2)c1 [TCMDC-137822] | 100.9%
14 | COc1cc(Cc2cnc(N)nc2N)ccc1OCc1cccc(Oc2ccccc2)c1 [TCMDC-138681] | -11.55%
15 | COc1cc2ncnc(Nc3ccc4nc(-c5ccccc5)[nH]c4c3)c2cc1OC [TCMDC-137191] | -26.1%
16 | Cc1noc(C)c1-c1ccc2c(Nc3ccc(Cl)cc3)c(C(N)=O)cnc2c1.Cl [TCMDC-136010] | 9.933%
17 | O=C(NC1CCN(Cc2ccccc2)CC1)c1cccc(-c2nc3ccc(Cl)cc3[nH]2)c1 [TCMDC-140425] | 27.77%
18 | Cc1ccc(-c2nc3cc(NC(=O)c4ccc([N+](=O)[O-])o4)ccc3o2)cc1Cl [TCMDC-123657] | 94.01%
19 | CNC(=O)C1Cc2c([nH]c3ccc(Cl)cc23)C2(CCN(CCc3ccccc3)CC2)N1 (centres unmarked) [TCMDC-141285] | -33.98%
20 | O=C(N[C@H]1CCCC[C@H]1C(=O)O)c1ccccc1 [TCMDC-124293] | -3.601%
21 | CCOc1cc(NC(=O)Nc2ccnc3ccccc23)cc(OC)c1 [TCMDC-139788] | 14.31%
22 | CC(C)CNCc1ccc(-c2cccc(CN(C(=O)CCC3CCCC3)C3CCN(Cc4ccccc4)CC3)c2)cc1 [TCMDC-140551] | 80.54%

Row | Structure (SMILES) | % Inhibition
23 | COc1cccc(C(=O)Nc2ccc(Oc3ccc(Cl)cc3)cc2)c1 [TCMDC-123807] | -8.512%
24 | CCCCCCN1CCCN(Cc2ccc(C(=O)Nc3ccc(CC)cc3)cc2)CC1 [TCMDC-136450] | 13.19%
25 | C#CC[C@@H](NC(N)=O)C(=O)O [TCMDC-131404] | -1.405%
26 | Cc1nc(C)c(CC(=O)Nc2cccc(-c3cccc(-c4nc5ccc(C(F)(F)F)cc5[nH]4)c3)c2)s1 [TCMDC-136995] | 4.513%
27 | Cc1[nH]c(C)c(-c2ccc(CCc3cccc(C(F)(F)F)c3)nc2)c(=O)c1Cl [TCMDC-136014] | 76.88%
28 | O=C(Nc1cccc(CN2CCCN(Cc3ccccc3)CC2)c1)c1cc2ccccc2s1 [TCMDC-141864] | -29.46%
29 | CCN(CC)CCN(Cc1ccc(-c2ccc(C(F)(F)F)cc2)cc1)C(=O)Cn1c(CCc2cccc(C#N)c2)nc(=O)c2ccccc21 [TCMDC-140980] | 54.63%
30 | O=C(c1cnn(-c2ccccc2)c1C(F)(F)F)N1CCN(c2ccnc3cc(Cl)ccc23)CC1 [TCMDC-123790] | -13.06%
31 | COc1ccc2ccccc2c1CCCCN1CCN(CC(c2ccc(F)cc2)N2CCN(C3CCCC3)CC2)CC1 (stereo not drawn) [TCMDC-135865] | -18.03%
32 | OCCN1CCN(Cc2cccc(-c3cccc(-c4nc5ccc(F)cc5[nH]4)c3)c2)CC1 [TCMDC-133035] | -22.3%
33 | Nc1c(Cl)cc(C(O)CNCCCCCCOCCC=C2CCOCC2)cc1Cl (stereo not drawn) [TCMDC-132097] | 35.85%
34 | Nc1nc(N)c2c(ccc3c2ccn3C2CCCCC2)n1 [TCMDC-137871] | 105.4%
35 | CC(C)(C)c1ccc(/C=C/C(=O)NCCCCCN2CCC(c3c[nH]c4ccccc34)CC2)cc1 [TCMDC-139247] | 18.04%
36 | CC1(C)CCCN(C(=O)Cc2ccc3c(c2)CCCC3)C1CN1CC=CC1 (centres unmarked) [TCMDC-131637] | 3.216%
37 | CCC/C=C/c1c(CNCCCNc2cc(=O)c3ccccc3[nH]2)sc(CC)c1Br [TCMDC-140971] | 58.98%
38 | CO/C(=C\C=C\c1cc2cc(Cl)c(Cl)cc2[nH]1)C(=O)NCCCNC12CC3CC(CC(C3)C1)C2 [TCMDC-139077] | 103%
39 | CCOc1cc(Br)c(C(C)NC(=O)c2cccc(OC)c2)cc1OCC (centres unmarked) [TCMDC-123742] | 47.1%
40 | Oc1ccc2[nH]c(-c3ccc(F)cc3F)nc2c1CN1CCC(O)(c2ccccc2)CC1 [TCMDC-136532] | -67.95%
41 | CS(=O)(=O)c1ccc(CNCc2ccc(-c3ccc(-c4nc5cc(C(F)(F)F)ccc5[nH]4)cc3)cc2)cc1.O=C(O)C(F)(F)F [TCMDC-132901] | -22.07%
42 | CC(=NN=C(N)N)c1ccc2c(c1)Cc1ccccc1-2 [TCMDC-137666] | 27.22%
43 | CC(C)[C@@H](C(=O)NCc1cccc(C(F)(F)F)c1)N1C(=O)CCC1C(=O)Nc1ccc([N+](=O)[O-])cc1 (stereo partly drawn) [TCMDC-141408] | -12.94%
44 | Cc1ccc2nc(C)cc(N/N=C/c3ccccc3[N+](=O)[O-])c2c1 [TCMDC-123975] | -3.364%

Row | Structure (SMILES) | % Inhibition
45 | O=C(O)c1ccc2c(c1)N(C(=O)CNCc1ccc(F)cc1)CC(=O)N2CCCc1ccccc1 [TCMDC-140379] | -9.998%
46 | O=C(Nc1ccc(C(=O)Nc2cccc(C3=NCCN3)c2)cc1)Nc1ccc(C2=NCCN2)cc1 [TCMDC-137196] | -21.25%
47 | C[C@@H](N)C#Cc1cc2c(Nc3ccc(OCc4cccc(F)c4)c(Cl)c3)ncnc2s1 [TCMDC-134655] | 18.43%
48 | CCCc1nc2c(N3CCCN(C(=O)NC4CCCCC4)CC3)cccc2n1Cc1ccccn1 [TCMDC-134632] | -23.2%
49 | CCN(CC)CCNc1ccc(Nc2ccnc3cc4ccccc4cc23)cc1 [TCMDC-123498] | 93.37%
50 | O=C(NCCCCCN1CCC(c2c[nH]c3ccccc23)CC1)c1ccc(Cl)c(Cl)c1 [TCMDC-139112] | -15.31%
51 | CC[C@H]1CN(CCCC(=O)c2ccccc2)CC[C@H]1CCCc1ccnc2ccc(OC(=O)c3ccccc3)cc12 [TCMDC-131478] | 92.9%
52 | CN(CCC(CCN1CCC(c2c[nH]c3ccccc23)CC1)c1ccccc1)C(=O)Nc1ccc(Cl)c(Cl)c1 (stereo not drawn) [TCMDC-139625] | -72.07%
53 | Cc1ccc2nc3c(cc(C(=O)NCCc4ccccc4)c(=N)n3CCCOC(C)C)c(=O)n2c1 [TCMDC-125408] | -18.91%
54 | CC1CN(c2cnn(Cc3cccc(NC(=O)Nc4ccc(F)cc4[N+](=O)[O-])c3)c(=O)c2Cl)CC(C)N1 (stereo not drawn) [TCMDC-141934] | 17.4%
55 | CN1CCN(CCCN(Cc2cccc(-c3cccc(CNCc4ccc5c(c4)OCO5)c3)c2)C(=O)CCC2CCCC2)CC1 [TCMDC-140556] | 67.58%
56 | COc1ccccc1CCN(C)CCN1CCC(NC(=O)c2ccc(-c3ccc(C(F)(F)F)cc3)cc2)CC1 [TCMDC-138797] | 43.57%
57 | CC1(C)CCCN(c2ncc(-c3cccc(CNCc4ccccc4O)c3)cn2)C1 [TCMDC-133139] | 32.42%
58 | CCCCCCCN1CC[C@@H](CCCc2ccnc3ccc(OCCCCNC(N)=O)cc23)[C@@H](CC)C1 [TCMDC-139835] | 110.9%
59 | Cc1cc(Nc2ccccc2)nc(Nc2ccccc2C)n1 [TCMDC-123883] | 4.396%
60 | COc1ccc2c(-c3ccccc3)noc2c1 [TCMDC-123782] | 15.72%
61 | CCCn1c(=N)c(C(=O)NCCc2ccccc2)cc2c(=O)n3cccc(C)c3nc21 [TCMDC-125084] | 4.719%
62 | OCc1c(Cl)cc(Cl)cc1CNCCCNc1nc2ccccc2[nH]1 [TCMDC-140012] | -23.66%
63 | Cc1ccc2[nH]c(C)c(Br)c(=O)c2c1 [TCMDC-124347] | 65.99%
64 | O=C(NCC1CC1)C1CCN(C(c2ccc(Cl)cc2)c2ccc(Cl)cc2)CC1 [TCMDC-135522] | -2.377%
65 | N#Cc1ccc(-c2ccc(C(=O)NCCCCN3CCC(c4ccc5c(c4OCc4ccccn4)CCCC5)CC3)cc2)cc1 [TCMDC-138737] | 66.39%
